Assay results as given in PubChem BioAssay AID1561 (National Center for Advancing Translational Sciences (NCATS), 2009).
Values without a mark were called inactive. Calls follow the shape of the dose curve; as a rule, active = well fitted curve in the direction sought with a large enough effect; inactive = no such curve, though single readings can be large or run the other way.

test: Secondary Assay for lipid storage modulators. Cytotoxcity; details: Drosophila S3 cells viability, CellTiter-Glo luminescence, 24 h; series mostly up to 46.1 µM; activity change, negative = cytotoxicity: at the top concentration
Source text: NIH Molecular Libraries Probe Production Centers Network [MLPCN] NIH Chemical Genomics Center [NCGC] MLPCN Grant: TBA Assay Submitter (PI): Beller, Mathias; Max-Planck-Institut fur Biophysikalische Chemie, Germany. NCGC Assay Overview: Storing lipids as a reservoir for energy or the anabolism of elementary metabolites is a common feature of probably all cells and is conserved from bacteria to humans. The universal cellular lipid storage organelle is the so-called lipid storage droplet (LD). Although ubiquitous, LDs share a simple structure composed of a hydrophobic core that harbors the storage lipids, which is shielded by a droplet-specific phospholipid monolayer to which proteins are attached. The current model of LD biogenesis involves an incorporation of the lipid core into the membrane leaflets of the endoplasmic reticulum (ER) followed by a subsequent budding-like maturation of a LD, which ultimately pinches off. Once released, LD volume can increase by localized lipogenesis or fusion of existing droplet. Storage lipids are re-mobilized enzymatically by lipase activity. […]
Assay Protocol Summary: Cytotoxcity assay was performed with embryonic Drosophila S3 cells (Bloomington Drosophila Genomics Resource Center [DGRC]). […] Luminescence was detected on the Perkin Elmer ViewLux.

Row | SMILES | activity change, negative = cytotoxicity [%]
1 | COC(=O)c1ccccc1NC(=O)c1ccc(F)cc1 | -35.2
